From PubChem BioAssay
Compounds with a hit are over-represented: about 3.4% of the library has one in this group of screens.
Mcl-1 Bim block – human Bim-Mcl-1 interaction inhibition; 0.1% of 190,000 active; AID 1009; Q07820; Bead-based flow cytometry, Bim peptide-Mcl-1 binding; inhibition, % at 10 µM; in the data active = inhibition above about 40%;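 note: 0% = no compound tracer wells and 100% = peptide blocker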
Target sequence (Q07820 whole entry, looked up): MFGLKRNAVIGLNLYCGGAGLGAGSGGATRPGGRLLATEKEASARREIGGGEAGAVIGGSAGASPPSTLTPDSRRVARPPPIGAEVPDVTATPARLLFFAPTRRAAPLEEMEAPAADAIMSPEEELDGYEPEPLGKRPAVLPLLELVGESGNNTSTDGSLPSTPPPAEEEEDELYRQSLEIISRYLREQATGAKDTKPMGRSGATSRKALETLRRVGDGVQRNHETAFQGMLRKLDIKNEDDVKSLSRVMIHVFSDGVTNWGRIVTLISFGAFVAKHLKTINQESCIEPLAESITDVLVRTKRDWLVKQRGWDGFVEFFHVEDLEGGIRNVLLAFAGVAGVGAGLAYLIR
Mcl1 Noxa PPI – disrupts binding of human Mcl-1 to Noxa peptide; TR-FRET Mcl-1/Noxa peptide binding, 2 h; inhibition, % at 21.7 µM; 1.5% of 220,000 active;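 active = compounds that cut the protein-peptide binding signal by more than 50% relative to plate controls in a single-dose test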;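 note: His-tagged Mcl-1 with rhodamine Noxa BH3 peptide and terbium anti-His antibody; 0% = Mcl-1 plus Noxa peptide wells and 100% = peptide-only wells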
Mcl1 Bid PPI – Mcl-1/Bid interaction inhibition; Q07820; TR-FRET Mcl-1/Bid-Dy647 peptide binding, 1536-well; inhibition, % at 21.7 µM; 0.97% of 220,000 active; AID 1021;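 active = compounds that cut the binding signal by more than half at the single screening dose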;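 note: His-tagged Mcl-1 with europium anti-His antibody binding Bid BH3 peptide; 0% = Mcl-1 plus peptide wells and 100% = peptide-only wells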
p47phox inh – blocks human p47phox regulatory protein of NADPH oxidases | inhibition, % at 24.7 µM | p47phox/p22phox peptide binding, fluorescence polarization, 2 h | P14598 | AID 1274 | 0.53% of 220,000 active;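 active = inhibition above about 30%, limit read from the data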;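 note: 0% = p47phox with labelled peptide and 100% = labelled peptide alone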
14-3-3 Bad inh – disrupts binding of bovine 14-3-3 zeta to phospho-Bad peptide. inhibition, % at 21.7 µM. P63103. 0.71% of 220,000 active. TR-FRET 14-3-3zeta/Dy647-pBad peptide displacement, 1 h. AID 781;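 active = inhibition above about 70%, limit read from the data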;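 note: 0% = full 14-3-3 plus peptide FRET controls and 100% = background without 14-3-3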
Target sequence (P63103 whole entry, looked up): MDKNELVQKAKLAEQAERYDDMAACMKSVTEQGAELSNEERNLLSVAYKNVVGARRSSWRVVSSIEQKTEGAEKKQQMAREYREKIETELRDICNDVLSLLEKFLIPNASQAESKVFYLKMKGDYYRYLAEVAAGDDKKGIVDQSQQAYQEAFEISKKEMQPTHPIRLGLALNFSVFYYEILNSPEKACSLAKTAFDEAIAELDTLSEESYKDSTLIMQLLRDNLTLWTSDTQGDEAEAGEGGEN
Calpain2 inh – calpain II (pig) inhibition; purified calpain II, fluorogenic peptide substrate, 30 min; inhibition, % at 16 µM; 0.37% of 220,000 active;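 active = inhibition above about 50%, limit read from the data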
The depositor's hits bear a star; i = inactive; · = no result given.

SMILES	Mcl-1 Bim block	Mcl1 Noxa PPI	Mcl1 Bid PPI	p47phox inh	14-3-3 Bad inh	Calpain2 inh
Cc1cc(NC(=O)c2ccc3c(c2)C(=O)N(CCC(C)C)C3=O)no1	11.0	13.4	9.0	-9.1	14.5	53.1*
COc1ccc(-c2nc(-c3ccccc3)c(-c3cc([N+](=O)[O-])ccc3C)[nH]2)cc1O	-9.0	-10.1	-11.1	-14.4	6.3	-79.4
O=c1nc(SCc2c(F)cccc2Cl)nc(-c2ccc(Cl)cc2)[nH]1	·	-3.9	-2.7	-10.0	0.1	15.9
Cc1[nH][nH]c(=O)c1C(c1ccc(-c2ccc(F)cc2)o1)c1c(C)[nH][nH]c1=O	13.0	-14.3	-64.5	-1.8	-20.4	5.5
COc1ccc(NC(=O)Cc2c(SC)c3ccccc3n2Cc2ccccc2)cc1	-4.0	77.5*	-3.9	9.0	3.5	40.1
CSc1ncc(OCc2ccccc2)c(=O)[nH]1	·	9.3	-9.4	-2.0	-5.9	-17.9
O=[N+]([O-])c1ccc(O)c(C=Nc2ccc3nc(-c4ccccc4)[nH]c3c2)c1	0.0	62.4*	63.3*	-8.2	49.7	i
O=C1c2ccccc2C(=O)c2c1ccc1c(=O)n(-c3ccccc3)[nH]c21	-2.0	22.4	-71.0	-5.2	-3.3	1.7
O=C(CN1C(=O)/C(=C2\SC(=S)N(C3CCS(=O)(=O)C3)C2=O)c2ccccc21)Nc1ccc(F)cc1 (stereo unspecified)	·	78.5*	77.6*	26.1	49.2	9.7
CCc1nc(N2CCN(S(C)(=O)=O)CC2)c2c3c(sc2n1)CCCC3	-1.0	4.2	-12.8	-0.2	-8.9	-12.3
Cc1nc(-c2ccc(S(=O)(=O)NCc3ccccn3)s2)cs1	·	15.1	-9.1	-1.3	1.7	16.2
CC(C)N(Cc1nc(-c2ccc(Cl)cc2)no1)C(=O)CCCN1C(=O)c2ccccc2C1=O	-6.0	3.0	1.5	-1.8	3.5	65.4*
N#C/C(=C\c1ccc(N2CCCCC2)c([N+](=O)[O-])c1)c1nn(-c2ccccc2)c(N)c1C#N	-6.0	13.5	-6.4	3.4	-3.8	-53.4
COc1cc(C2Nc3cccc4cccc(c34)N2)ccc1OC(C)=O	12.0	69.3*	-0.9	-11.9	-5.5	-242.5
CCOC(=O)c1sc(N2N=C(C)C(N=Nc3cccc(C)c3)C2=O)nc1C (stereo unspecified)	·	34.9	86.5*	28.4	97.4*	-60.7
O=C1CCC([N+](=O)[O-])C(c2cccc(Br)c2)N1 (stereo unspecified)	-6.0	-14.2	-27.3	-3.8	-24.9	1.3
O=C(O)c1cc(CN2CCOCC2)oc1-c1ccccc1	-1.0	0.5	-16.5	3.4	75.9*	10.5
COCCCn1c(SCc2nnc(-c3ccc(OC)c(OC)c3)o2)nc2ccccc2c1=O	-6.0	-3.0	6.6	-6.1	2.5	-36.0
c1ccc(-c2nn3c(Cn4nnc5ccccc54)nnc3s2)nc1	-1.0	54.8*	7.7	-3.7	7.2	-56.3
C=CS(=O)(=O)c1sc(Cl)c(N2CCOCC2)c1[N+](=O)[O-]	8.0	67.4*	69.1*	22.9	42.9	25.7
O=C(Cc1coc2cc3c(cc12)CCC3)OCc1cc(=O)n2c(n1)sc1ccccc12	-3.0	51.3*	-16.1	-15.5	-0.5	-18.1
Clc1ccc2nc(CN3CCCCC3)cn2c1	-3.0	9.2	-2.2	0.9	35.8	-10.0
COC(=O)C1=C(SC)N(c2ccccc2)C(c2ccccc2)CC1=O (stereo unspecified)	-5.0	29.1	13.3	-1.5	10.7	23.7
CCCN(CCC)CCCNC(=O)c1nn(-c2cccc(OC)c2)c(=O)c2ccccc12	1.0	1.0	-21.4	-0.8	-8.6	-18.4
Cc1c(C)c2ccc(OCC(=O)N3CCOCC3)c(C)c2oc1=O	-1.0	-6.7	-19.1	-8.5	-3.5	-193.7
SMILES	Mcl-1 Bim block	Mcl1 Noxa PPI	Mcl1 Bid PPI	p47phox inh	14-3-3 Bad inh	Calpain2 inh
CC1CN(S(=O)(=O)c2cccc(C(=O)OC/C(O)=C(\C#N)c3nc4ccccc4[nH]3)c2)CC(C)O1 (stereo unspecified)	-3.0	6.2	-23.7	-50.5	-6.3	-71.3
CCN(CC)Cc1cc(C(=O)O)c(-c2ccccc2)o1	·	-3.0	-51.5	-5.5	1.0	-26.6
CC(=O)Nc1ccc(NC(=O)Cc2ccc(S(=O)(=O)N3CCCCC3)s2)cc1	-2.0	38.5	-7.0	-4.3	-6.8	77.4*
O=C1OC(c2cccs2)=N/C1=C/c1ccc(-c2cccc(C(=O)O)c2)o1	4.0	95.8*	79.4*	-29.1	76.0*	-31.6
c1coc(C2Nc3cccc4cccc(c34)N2)c1	15.0	76.4*	-20.8	23.7	-14.5	-61.4
C=CCNCCCOc1ccc(Cl)cc1C(C)(C)C	2.0	27.6	32.5	-10.2	65.2	-12.5
CCOC(=O)c1c(NC(=O)c2ccccc2N(C)S(=O)(=O)c2ccccc2)sc2c1CCCC2	53.0*	8.1	-26.0	4.6	-5.3	-117.6
COc1cc2c3c(c1)c(C1=NC(=S)NC1=O)c(O)n3C(C)(C)C=C2C	-3.0	21.6	6.5	-2.4	7.4	24.9
COc1ccc(C(=O)N2CCN(C3CCN(Cc4ccccc4)CC3)CC2)cc1OC	1.0	23.3	58.4*	2.4	58.4	-47.3
O=C(CO/N=C/c1cccc([N+](=O)[O-])c1)Nc1ccc2ccccc2c1	5.0	-1.7	-42.6	-6.9	2.5	-17.2
COc1ccccc1C(=O)NC(=S)NNC(=O)c1sc2ccccc2c1Cl	-2.0	48.4	73.4*	26.7	38.1	-29.1
C#CCOCCOCCOCCNc1nc(N2CCN(C(=O)[C@H]([C@@H](C)CC)n3cc([C@@H](N)CO)nn3)CC2)nc(N2CCN(C(=O)[C@H](Cc3ccc(O)cc3)n3cc([C@@H](N)CC(C)C)nn3)CC2)n1	-8.0	45.0	63.4*	0.7	51.8	22.5
COc1cc(-c2nnc(SCc3cc(=O)oc4cc(O)c(O)cc34)o2)cc(OC)c1OC	5.0	77.1*	-72.0	-20.1	-8.1	-300.0
CCOC(=O)CN1N=C(/C=C/c2ccc(C(C)C)cc2)CCC1=O	-2.0	-20.9	-15.5	-4.5	-12.8	54.7*
O=C(c1ccncc1)N1CCN(c2cccc(C(F)(F)F)c2)CC1	0.0	56.9*	-24.0	-7.0	-8.7	-24.3
CC(NC(=S)Nc1ccc(Cl)cc1)C(c1ccccc1)N1CCOCC1 (stereo unspecified)	-2.0	17.4	-13.1	-2.4	70.9*	7.0
O=c1nc(SCc2cccc(C(F)(F)F)c2)nc2ccccn12	-2.0	11.6	-9.9	-5.8	-5.5	-19.9
Cc1cc2cc(CNC(=O)c3ccc(Br)o3)ccc2n1C	·	59.1*	-81.4	14.5	7.2	-31.5
COc1ccc(NC2CC(=O)N(c3cc([N+](=O)[O-])ccc3C)C2=O)cc1 (stereo unspecified)	3.0	-10.8	-66.7	-2.8	-8.1	11.1
